Results filed as inconclusive are left out. Activity calls are given as the source filed them. Unless noted, calls come from the whole dose curve; as a rule, active = well fitted curve in the direction sought with a large enough effect in the repeat runs; inconclusive = weak or mixed curves; inactive = no such curve, though single readings can be large; an effect the other way counts as inactive or inconclusive.
How the values were obtained:
[1] = target: Estrogen receptor (Homo sapiens) (UniProt P03372); test: qHTS assay to identify small molecule agonists of the estrogen receptor alpha (ER-alpha) signaling pathway in the presence of an antagonist (AID 1259383; calls by dose curve; note: top concentration of the series differs between compounds; nearly all actives have a fitted effect of over 15% in size)
Procedure, shortened: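 Using VM7Luc4E2 cells seeded 24hr before treatment, antagonist ICI-182,780 (10.0nM final) was added, followed by compounds at 15 concentrations. Plates incubated 22hr; ONE-Glo luminescence quantified reporter activity.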

[2] = qHTS assay to identify small molecule agonists or antagonists of the thyroid stimulating hormone receptor (TSHR) signaling pathway - wild type cell line counter screen (AID 1259384; calls by dose curve)
Procedure, shortened: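 Wild-type HEK293 cells were plated 18 h at 37 C/5% CO2, pin-dosed with compound plus Ro20-1724 medium, held 30 min at room temperature, then given cAMP-d2 and anti-cAMP-cryptate; fluorescence was read after 1 h. Fifteen concentrations, triplicate.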

[3] = target: Thyrotropin receptor (Homo sapiens) (UniProt P16473); test: qHTS assay to identify small molecule antagonists of the thyroid stimulating hormone receptor (TSHR) signaling pathway (AID 1259385; calls by dose curve; note: nearly all actives have a fitted effect of over 20% in size)
Procedure, shortened: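 TSHR-HEK293 cells were plated and held 18 h at 37C/5% CO2, then given compound plus Ro20-1724 and stimulated with TSH at 1.5 ng/mL final. After 30 min at room temperature, cAMP was detected with cAMP-d2/anti-cAMP-cryptate (1 h) by fluorescence.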

[4] = qHTS assay to identify small molecule agonists of the estrogen receptor alpha (ER-alpha) signaling pathway in the presence of an antagonist - cell viability counter screen (AID 1259386);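 note: series mostly up to about 92 µM; cells exposed to compounds for 22 h at 37 °C before the viability read; nearly all actives have a fitted effect of over 30% in size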
Procedure, shortened: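 ICI-182,780 at 10.0nM final accompanies the compound titration (15 concentrations, 22hr, 37C) on VM7Luc4E2 cells. The CellTiter-Fluor fluorescence readout runs in the same wells as the luciferase assay.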

[5] = target: Progesterone receptor (Homo sapiens) (UniProt P06401); test: qHTS assay to identify small molecule agonists of the progesterone receptor (PR) signaling pathway (AID 1346784; calls by dose curve; note: nearly all actives have a fitted effect of over 30% in size; note: potency is the fitted concentration of half-maximal effect)
Procedure, shortened: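 Reporter assay, GripTite PR-UAS-bla HEK 293T cells: 16 hr exposure to DMSO-dissolved compounds at 37C, 5% CO2, in steroid-depleted (2% charcoal-stripped FBS) medium; beta-lactamase measured by FRET fluorescence.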

[6] = target: Progesterone receptor (Homo sapiens) (UniProt P06401); test: qHTS assay to identify small molecule antagonists of the progesterone receptor (PR) signaling pathway (AID 1346795; active = well fitted inhibition curve with a large enough effect in the signal ratio in the repeat runs, not every such curve was filed as active; the % refers to the signal ratio)
Procedure, shortened: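 Stimulus R5020 at 1 nM final; cells HEK293T PR-UAS-bla; medium with 2% charcoal-stripped FBS; compound exposure 16 hr at 37C, 5% CO2; detection by FRET beta-lactamase substrate, 2 hr, room temperature.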

[7] = qHTS assay to identify small molecule agonists of the progesterone receptor (PR) signaling pathway - cell viability counter screen (AID 1346799; calls by dose curve; note: nearly all actives have a fitted effect of over 45% in size)
Procedure, shortened: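 Multiplexed viability read: CellTiter-Glo luminescence, 30 min RT, following LiveBLAzer FRET measurement on PR-UAS-bla HEK293T cells exposed to compounds 16 hr.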

[8] = qHTS assay to identify small molecule antagonists of the TGF-beta/Smad signaling pathway - cell viability counter screen (AID 1346824); note: nearly all actives have a fitted effect of over 50% in size
Procedure, shortened: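 SBE-bla HEK 293T cells were plated overnight at 37 C, then given compounds in DMSO plus TGF-beta1 (added as 0.25 ng/mL solution) for 5 hr. After the bla read, CellTiter-Glo was added to the same wells and luminescence read after 30 min at room temperature.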

[9] = qHTS assay to identify small molecule agonists of the TGF-beta/Smad signaling pathway - cell viability counter screen (AID 1346829); note: top concentration of the series differs between compounds; nearly all actives have a fitted effect of over 45% in size
Procedure, shortened: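 Cytotoxicity counter screen: CellTiter-Glo luminescence (30 min, room temperature) measured in the SBE-bla HEK 293T reporter wells after 5 hr compound treatment at 37 C and the 2 hr substrate step.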

[10] = qHTS assay to identify small molecule agonists of the TGF-beta/Smad signaling pathway (AID 1346859; active = well fitted activation curve with a large enough effect in the signal ratio in the repeat runs, not every such curve was filed as active; the % refers to the signal ratio; note: series mostly up to about 77 µM)
Procedure, shortened: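 Screening used HEK 293T SBE-bla cells at 4,000/well. Test agents: 5 hr, 37 C. Detection: FRET substrate, 2 hr RT, then excitation 405 nm with emissions at 460 and 530 nm.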

[11] = target: Thyrotropin-releasing hormone receptor (Homo sapiens) (UniProt P34981); test: qHTS assay to identify small molecule antagonists of the thyrotropin-releasing hormone receptor (TRHR) signaling pathway (AID 1346877; active = well fitted inhibition curve with a large enough effect in the repeat runs, not every such curve was filed as active; note: series mostly up to about 51 µM)
Procedure, shortened: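 Screening used HEK293 cells engineered with TRHR, with a brief 5 min room-temperature compound exposure preceding addition of TRH to 1 nM. The read-out was kinetic calcium-dye fluorescence, concentration-response from 15 doses in triplicate.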

[12] = target: Thyrotropin-releasing hormone receptor (Homo sapiens) (UniProt P34981); test: qHTS assay to identify small molecule agonists of the thyrotropin-releasing hormone receptor (TRHR) signaling pathway (AID 1346891; calls by dose curve; note: series mostly up to about 58 µM)
Procedure, shortened: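 Readout was intracellular calcium fluorescence in TRHR-Hek293 cells. Cells were incubated 18 h, dye-loaded 2 h at 37 °C, and treated with compound in agonist mode.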

[13] = Human pregnane X receptor (PXR) small molecule agonists, qHTS cell viability counter screen (AID 1346977); note: nearly all actives have a fitted effect of over 50% in size
Procedure, shortened: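 In each well, the PXR reporter HepG2 line was checked for viability: CellTiter-Fluor reagent added 23hr post-dosing, fluorescence read after 1hr incubation at 37C.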

[14] = Caspase-3/7 induction in HepG2 cells by small molecules, qHTS assay (AID 1346978); note: nearly all actives have a fitted effect of over 15% in size
Procedure, shortened: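 Wild-type HepG2 cells (2,000/well) were settled 5 h at 37 C, 5% CO2, then exposed to compounds in DMSO for 17 h. Caspase-3/7 activity was read by luminescence 30 min after adding Caspase-Glo 3/7 reagent at room temperature.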

[15] = Caspase-3/7 induction in CHO-K1 cells by small molecules, qHTS cell viability counter screen (AID 1346979); note: nearly all actives have a fitted effect of over 35% in size
Procedure, shortened: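 Following a 5hr settling period, CHO-K1 cells at 1,500 per well received DMSO-dissolved compounds. Cell viability was quantified 16hr later by CellTiter-Fluor fluorescence, measured after 1hr with reagent at 37C.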

[16] = Caspase-3/7 induction in CHO-K1 cells by small molecules, qHTS assay (AID 1346980); note: nearly all actives have a fitted effect of over 15% in size
Procedure, shortened: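 Wild-type cells were seeded at 1,500 per well and settled 5 hr at 37 C, 5% CO2, then exposed to DMSO-dissolved compounds for 17 hr. Caspase-Glo 3/7 reagent was added, and luminescence was read after 30min at room temperature.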

[17] = Caspase-3/7 induction in HepG2 cells by small molecules, qHTS cell viability counter screen (AID 1346981); note: series mostly up to about 92 µM; nearly all actives have a fitted effect of over 30% in size
Procedure, shortened: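 Multiplexed with the caspase-3/7 assay: HepG2 cells, 16 hr compound treatment, CellTiter-Fluor viability detection by fluorescence.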

[18] = target: Nuclear receptor subfamily 1 group I member 2 (Homo sapiens) (UniProt O75469); test: Human pregnane X receptor (PXR) small molecule agonists, qHTS assay (AID 1346982); note: nearly all actives have a fitted effect of over 35% in size
Procedure, shortened: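 We seeded PXR-Luc HepG2 cells in assay medium containing 5% charcoal-stripped FBS, added compounds 5 hr later, incubated 24 hr, and read luminescence with ONE-Glo reagent.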

[19] = qHTS assay to identify small molecule antagonists of the progesterone receptor (PR) signaling pathway - cell viability counter screen (AID 1346798); note: series mostly up to about 92 µM; nearly all actives have a fitted effect of over 50% in size
Procedure, shortened: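 In the same plates used for the beta-lactamase readout, cell viability of compound- and R5020-treated PR-UAS-bla HEK293T cells (16 hr, 37C) was assessed by CellTiter-Glo luminescence.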

[20] = target: Nuclear receptor subfamily 1 group I member 2 (Rattus norvegicus) (UniProt Q9R1A7); test: Rat pregnane X receptor (rPXR) activation by small molecules, qHTS assay (AID 1346983); details: rPXR luciferase reporter cells, One-Glo luminescence, 24 h; max activation: hits give high values; note: nearly all actives have a fitted effect of over 20% in size
Procedure, shortened: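 Cell-based rPXR luciferase reporter assay, 2,000 cells per well, rested 5hr at 37 C before compound addition in DMSO, then 24 hr at 37 C. One-Glo reagent was added and luminescence read after 30 min at room temperature.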
% is set by controls: 0 for no effect and ±100 for the full control effect.

Estrogen receptor (Homo sapiens), sequence (P03372 whole entry, looked up): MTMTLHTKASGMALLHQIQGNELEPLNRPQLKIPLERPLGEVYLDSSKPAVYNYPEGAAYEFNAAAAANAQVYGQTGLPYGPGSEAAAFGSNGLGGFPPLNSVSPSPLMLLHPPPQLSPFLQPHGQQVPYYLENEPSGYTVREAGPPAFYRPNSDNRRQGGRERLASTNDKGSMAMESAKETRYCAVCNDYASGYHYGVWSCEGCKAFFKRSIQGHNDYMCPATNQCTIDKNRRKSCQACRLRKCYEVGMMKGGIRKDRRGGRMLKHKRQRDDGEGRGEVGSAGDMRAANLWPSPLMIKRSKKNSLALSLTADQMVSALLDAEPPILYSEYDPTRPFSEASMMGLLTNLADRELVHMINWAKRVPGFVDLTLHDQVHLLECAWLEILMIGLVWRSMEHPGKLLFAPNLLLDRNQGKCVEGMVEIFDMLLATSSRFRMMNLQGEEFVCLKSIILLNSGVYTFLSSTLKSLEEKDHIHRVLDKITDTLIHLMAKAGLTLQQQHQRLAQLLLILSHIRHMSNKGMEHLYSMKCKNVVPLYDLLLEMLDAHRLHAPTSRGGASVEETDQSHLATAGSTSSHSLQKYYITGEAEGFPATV
Thyrotropin receptor (Homo sapiens), sequence (P16473 whole entry, looked up): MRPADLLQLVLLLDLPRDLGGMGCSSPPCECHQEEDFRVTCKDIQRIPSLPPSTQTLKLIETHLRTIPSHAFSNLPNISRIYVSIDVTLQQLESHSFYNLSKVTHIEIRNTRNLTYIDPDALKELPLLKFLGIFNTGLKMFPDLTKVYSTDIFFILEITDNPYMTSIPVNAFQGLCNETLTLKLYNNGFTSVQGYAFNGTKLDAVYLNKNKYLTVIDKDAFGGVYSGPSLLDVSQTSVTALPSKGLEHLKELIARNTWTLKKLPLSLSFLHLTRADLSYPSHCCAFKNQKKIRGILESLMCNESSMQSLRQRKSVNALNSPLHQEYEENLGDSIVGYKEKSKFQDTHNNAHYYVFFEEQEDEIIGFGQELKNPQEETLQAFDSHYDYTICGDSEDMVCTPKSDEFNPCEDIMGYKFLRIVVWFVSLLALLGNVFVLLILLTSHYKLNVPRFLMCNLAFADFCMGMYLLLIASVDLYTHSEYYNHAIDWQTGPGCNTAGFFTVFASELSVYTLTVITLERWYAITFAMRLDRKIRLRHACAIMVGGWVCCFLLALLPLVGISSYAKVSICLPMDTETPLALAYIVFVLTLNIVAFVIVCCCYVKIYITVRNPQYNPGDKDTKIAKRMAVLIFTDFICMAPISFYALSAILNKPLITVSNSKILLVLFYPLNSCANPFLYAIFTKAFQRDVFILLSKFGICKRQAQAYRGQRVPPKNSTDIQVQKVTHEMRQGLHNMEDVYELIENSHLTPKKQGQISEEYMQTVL
Nuclear receptor subfamily 1 group I member 2 (Homo sapiens), sequence (O75469 whole entry, looked up): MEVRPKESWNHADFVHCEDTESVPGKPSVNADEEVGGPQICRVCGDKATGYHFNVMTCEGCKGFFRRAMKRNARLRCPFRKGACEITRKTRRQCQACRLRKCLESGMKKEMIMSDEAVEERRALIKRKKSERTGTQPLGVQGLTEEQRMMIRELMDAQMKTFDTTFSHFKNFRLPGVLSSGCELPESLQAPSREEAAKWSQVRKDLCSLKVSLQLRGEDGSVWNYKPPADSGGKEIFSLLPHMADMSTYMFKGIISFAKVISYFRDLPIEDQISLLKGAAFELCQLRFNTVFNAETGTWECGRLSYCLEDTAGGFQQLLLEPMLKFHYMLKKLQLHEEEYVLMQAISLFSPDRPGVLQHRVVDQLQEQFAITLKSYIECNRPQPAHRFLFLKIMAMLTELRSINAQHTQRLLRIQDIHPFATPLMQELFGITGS
Thyrotropin-releasing hormone receptor (Homo sapiens), sequence (P34981 whole entry, looked up): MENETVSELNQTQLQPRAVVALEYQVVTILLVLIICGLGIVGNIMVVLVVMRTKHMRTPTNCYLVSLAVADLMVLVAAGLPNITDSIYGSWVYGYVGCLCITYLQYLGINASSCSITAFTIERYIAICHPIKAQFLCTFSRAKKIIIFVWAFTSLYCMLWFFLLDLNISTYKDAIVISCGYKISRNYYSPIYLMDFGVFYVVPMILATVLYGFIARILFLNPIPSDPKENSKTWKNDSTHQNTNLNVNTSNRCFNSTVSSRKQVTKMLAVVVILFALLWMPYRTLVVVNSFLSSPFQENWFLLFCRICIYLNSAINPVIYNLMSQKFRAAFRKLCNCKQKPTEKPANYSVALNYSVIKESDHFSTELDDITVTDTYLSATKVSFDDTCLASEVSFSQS
Progesterone receptor (Homo sapiens), sequence (P06401 whole entry, looked up): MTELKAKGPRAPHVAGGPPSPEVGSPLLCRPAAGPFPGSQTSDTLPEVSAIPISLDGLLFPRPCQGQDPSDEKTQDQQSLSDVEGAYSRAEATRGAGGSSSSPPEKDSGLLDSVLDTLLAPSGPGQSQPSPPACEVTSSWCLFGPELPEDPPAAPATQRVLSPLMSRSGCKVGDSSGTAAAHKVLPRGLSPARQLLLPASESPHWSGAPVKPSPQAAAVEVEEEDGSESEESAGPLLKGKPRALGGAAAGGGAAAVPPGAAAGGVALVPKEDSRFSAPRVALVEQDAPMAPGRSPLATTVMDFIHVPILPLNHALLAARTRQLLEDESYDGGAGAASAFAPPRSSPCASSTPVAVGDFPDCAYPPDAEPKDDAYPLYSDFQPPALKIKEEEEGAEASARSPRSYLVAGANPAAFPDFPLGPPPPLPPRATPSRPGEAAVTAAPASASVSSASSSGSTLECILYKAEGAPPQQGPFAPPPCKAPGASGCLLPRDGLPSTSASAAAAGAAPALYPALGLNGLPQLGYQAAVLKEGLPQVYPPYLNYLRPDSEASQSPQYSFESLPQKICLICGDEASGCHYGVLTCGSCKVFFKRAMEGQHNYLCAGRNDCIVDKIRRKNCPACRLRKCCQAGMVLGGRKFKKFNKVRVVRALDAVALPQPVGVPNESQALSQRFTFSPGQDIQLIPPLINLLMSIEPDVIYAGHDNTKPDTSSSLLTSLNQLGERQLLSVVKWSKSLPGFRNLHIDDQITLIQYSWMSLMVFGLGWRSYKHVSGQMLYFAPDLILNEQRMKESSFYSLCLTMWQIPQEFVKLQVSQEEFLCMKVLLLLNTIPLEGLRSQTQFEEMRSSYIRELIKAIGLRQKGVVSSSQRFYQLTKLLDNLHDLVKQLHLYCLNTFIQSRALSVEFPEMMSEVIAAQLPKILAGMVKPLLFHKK
Nuclear receptor subfamily 1 group I member 2 (Rattus norvegicus), sequence (Q9R1A7 whole entry, looked up): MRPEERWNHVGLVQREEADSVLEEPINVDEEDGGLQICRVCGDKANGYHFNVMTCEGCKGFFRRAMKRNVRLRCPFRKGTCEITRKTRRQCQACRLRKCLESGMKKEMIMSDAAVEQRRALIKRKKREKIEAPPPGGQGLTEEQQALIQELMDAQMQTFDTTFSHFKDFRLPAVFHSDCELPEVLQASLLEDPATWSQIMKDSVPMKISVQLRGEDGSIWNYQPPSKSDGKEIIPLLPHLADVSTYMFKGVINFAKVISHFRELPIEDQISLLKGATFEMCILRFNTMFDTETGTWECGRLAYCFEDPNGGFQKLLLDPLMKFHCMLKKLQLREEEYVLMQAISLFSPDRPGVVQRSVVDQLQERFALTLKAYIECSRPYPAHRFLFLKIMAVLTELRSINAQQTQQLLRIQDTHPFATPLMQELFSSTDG

C=CCCCCCCCCCCC
inactive: activation [1] 0.334% [at 8.39 µM] | cAMP activity change [2] 1.9% [at 8.39 µM] | activity change, negative = inhibition [3] 3.13% [at 8.39 µM] | activity change, negative = cytotoxicity [4] -2.37% [at 8.39 µM] | activation [5] -0.805% [at 8.39 µM] | activity change, negative = inhibition [6] 5.07% [at 8.39 µM] | activity change, negative = cytotoxicity [7] -1.19% [at 8.39 µM] | viability change, negative = cytotoxic [8] 12.5% [at 6.97 µM] | activity change, negative = cytotoxicity [9] -3.69% [at 6.97 µM] | activation [10] -3.71% [at 6.97 µM] | activity, negative = inhibition [11] 4.06% [at 4.65 µM] | activation [12] -0.423% [at 5.23 µM] | activity change, negative = cytotoxicity [13] -1.17% [at 8.39 µM] | caspase activation [14] -1.35% [at 8.39 µM] | activity change, negative = cytotoxicity [15] -0.387% [at 8.39 µM] | caspase-3/7 activation [16] 0.611% [at 8.39 µM] | activity change, negative = cytotoxicity [17] 0.644% [at 8.39 µM] | activation [18] -8.11% [at 8.39 µM]

CCOC(=O)C(C)(C)C
inactive: outcome [1] | outcome [2] | outcome [3] | Potency [4] | Potency [6] | Potency [19] | Potency [7] | outcome [8] | outcome [9] | outcome [10] | Potency [13] | outcome [14] | Potency [15] | outcome [16] | Potency [17] | Potency [18]
active: Potency [5] 12.3 µM

Nc1ccnc(=O)[nH]1
inactive: outcome [1] | outcome [2] | outcome [3] | Potency [4] | Potency [5] | Potency [6] | Potency [19] | Potency [7] | outcome [9] | outcome [10] | outcome [11] | outcome [12] | Potency [13] | outcome [14] | Potency [15] | outcome [16] | Potency [17] | Potency [18]

NS(=O)(=O)c1ccc(Cl)c(S(N)(=O)=O)c1
inactive: outcome [1] | outcome [2] | outcome [3] | Potency [4] | Potency [5] | Potency [6] | Potency [19] | Potency [7] | outcome [8] | outcome [9] | outcome [10] | outcome [12] | Potency [13] | outcome [14] | outcome [16] | Potency [17] | Potency [18] | max activation [20] -3.93%

CC(C)COC(=O)/C=C/c1ccccc1
inactive: outcome [1] | outcome [2] | outcome [3] | Potency [4] | Potency [5] | Potency [6] | Potency [19] | Potency [7] | outcome [8] | outcome [9] | outcome [10] | Potency [13] | outcome [14] | Potency [15] | outcome [16] | Potency [17] | Potency [18]

NC(=O)C1(N2CCCCC2)CCN(CCCC(=O)c2ccc(F)cc2)CC1
inactive: outcome [1] | outcome [2] | outcome [3] | Potency [4] | Potency [5] | Potency [6] | Potency [19] | Potency [7] | outcome [8] | outcome [9] | outcome [10] | Potency [13] | outcome [14] | Potency [15] | Potency [17] | Potency [18] | max activation [20] 0.444%

— PubChem BioAssay (Tox21)
